Compound activity from PubChem.
An excerpt weighted towards active compounds, which were near 19% of everything screened.
uPA surface inh: qHTS for Inhibitors of Cell Surface uPA Generation; 0.31% of 330,000 active; AID 540303, 2011; cell surface uPA generation assay, qHTS; Potency, µM (doses to about 38.3 µM), inactives show at the top dose activity change, negative = inhibition, hits mostly inhibitors; active = well fitted inhibition curve with a large enough effect; inconclusive = small, poorly fitted or top-dose-only effect; inactive = no such curve, though single readings can be large or run the other way; tested in mouse RAW 264.7 cells; also: potency is read from the fitted curve at half-maximal effect; nearly all actives have a fitted effect of over 55% in size
IL1B secr inh: qHTS for Inhibitors of Inflammasome Signaling: IL-1-beta AlphaLISA Primary Screen; THP-1 LPS/ATP IL-1B secretion, AlphaLISA, 16 h; hits give low values; activity change, % at 57.5 µM; 4.7% of 360,000 active; AID 743279, 2014; in the data active = activity change below about -50%; inconclusive = mostly about -30% to -49%
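Secreted IL-1B measured by AlphaLISA bead assay after 16 h compound exposure of THP-1 cells; compounds (final up to 57.5 uM) added 1 h before LPS (250 ng/mL) and ATP (1.25 mM) stimulation; lower signal means less secretion.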
HT1080NT lethal: qHTS for induction of synthetic lethality in tumor cells producing 2HG: qHTS for the HT-1080-NT fibrosarcoma cell line | HT-1080-NT fibrosarcoma viability, CellTiter-Glo ATP luminescence, 48 h | Potency, µM (doses to about 46.1 µM), inactives show top-dose activity, negative = less viability, hits mostly cytotoxic | 1.6% of 360,000 active | AID 686970, 2013;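 also: NT is the 2HG producing partner of a matched IDH1 knockdown line; potency is read from the fitted curve at half-maximal effect; 0% = DMSO-treated cells and -100% = media-only wells without cells; nearly all actives have a fitted effect of over 55% in size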
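Compounds were tested in concentration-response format on HT-1080-NT cells for 48 hours at 37 degrees C. Cell viability came from CellTiter-Glo luminescence; curves were classified by r2, response magnitude and activity.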
TDP1 cell noCPT: qHTS for Inhibitors of human tyrosyl-DNA phosphodiesterase 1 (TDP1): qHTS in cells in absence of CPT | DT40 Tdp1-/- hTDP1 cells, no CPT, ATP luminescence, 48 h | Potency, µM (series often up to 46.2 µM), inactives show at the top dose activity change, negative = growth inhibition, hits mostly inhibitors | 15% of 420,000 active | AID 686978, 2013; also: potency is read from the fitted curve at half-maximal effect; nearly all actives have a fitted effect of over 55% in size
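No-CPT arm: Tdp1-/-;hTDP1 DT40 cells (400/well) plus compounds, incubated ≥48 hr at 37 °C. Readout CellTiter-Glo luminescence.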
DT40 TDP1 CPT: qHTS for Inhibitors of human tyrosyl-DNA phosphodiesterase 1 (TDP1): qHTS in cells in presence of CPT; chicken DT40 Tdp1-/-;hTDP1 cells + 20 nM CPT, ATP luminescence, 48 h; Potency, µM (highest dose often 46.2 µM), for inactives: at the top dose activity change, negative = growth inhibition, hits mostly inhibitors; 12% of 420,000 active; AID 686979, 2013; also: potency is read from the fitted curve at half-maximal effect; nearly all actives have a fitted effect of over 55% in size
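Chicken DT40 Tdp1-/- cells stably complemented with human TDP1 were seeded at 400 cells/well in medium containing 20 nM camptothecin, exposed to pin-transferred compounds, and grown at 37 °C for at least 48 hr. Viability was read as ATP luminescence.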
HT1080 IDH1KD tx: qHTS for induction of synthetic lethality in tumor cells producing 2HG: qHTS for the HT-1080-IDH1KD cell line; Potency, µM (series often up to 46.1 µM), for the others: at the top dose activity, negative = toxicity, hits mostly cytotoxic; AID 686971, 2013; HT-1080 IDH1 knockdown viability, ATP luminescence, 48 h; 2% of 360,000 active;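 also: potency is read from the fitted curve at half-maximal effect; 0% = DMSO wells and -100% = cell-free medium wells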
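Viability of IDH1-knockdown HT-1080 fibrosarcoma cells was assessed by CellTiter-Glo after 48 h at 37 °C with titrated compound; concentration-effect curves were classified by fit quality and response size.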
An asterisk follows results filed as active; ? = inconclusive; . = no result shown; ! = a repeat was not active; [ ] = remark or other dose. Unless noted, calls follow the shape of the dose curve; as a rule, active = well fitted curve in the direction sought with a large enough effect; inconclusive = small, poorly fitted or top-dose-only effect, or another doubt; inactive = no such curve, though single readings can be large; an effect the other way counts as inactive or inconclusive. Unless noted, % is scaled to controls: 0 for no effect and ±100 for the full control effect.

SMILES	uPA surface inh	IL1B secr inh	HT1080NT lethal	TDP1 cell noCPT	DT40 TDP1 CPT	HT1080 IDH1KD tx
COc1ccccc1N1CCN(c2cc(C)nc3c(-c4ccc(Cl)cc4)c(C)nn23)CC1	.	.	.	-4.5%	20.3%	.
COc1ccccc1C(=O)NC(C)c1cccc2ccccc12 (configuration not stated)	0.1%	-23.9	?	3.66µM*	8.2µM*	?
O=C(c1ccccc1)c1ccc2ccccc2c1	-7.2%	-8.6	12.5%	-20.1%	-10.2%	10.9%
OCCNc1nc(N2CCN(c3ccccc3)CC2)nc2ccccc12	-17.6%	-2.7	-2.5%	?	23.1µM*	-3.2%
CSc1ccc(C(O)c2ncc(-c3ccccc3Cl)[nH]2)cc1 (configuration not stated)	.	12.1	17.2%	-27.4%	?	13.8%
CCOC(=O)N1CCN(C(=O)c2c(Cl)cnn2C)CC1	3.1%	58.8	6.6%	4.9%	10.1%	2.7%
CCOc1cccc(CN(CC)CC2CCCN(CCc3cccc(OC)c3)C2)c1O (configuration not stated)	-3.6%	-18.8	-27.1%	16.4µM*	?	-22.6%
O=[N+]([O-])c1ccccc1-c1ccc(C(=S)N2CCCCC2)o1	-5.9%	-13.8	-13.2%	?	-17.7%	-12.9%
COC(=O)C1=C(C)N(Cc2ccco2)C(=O)C1	-1.1%	4.5	26.1%	-17.5%	-9.1%	20.1%
COc1ccc(-c2cn3nc(SCC(=O)Nc4cc(C)cc(C)c4)ccc3n2)cc1	.	.	.	20.6µM*	?	.
O=C(Nc1nccs1)[C@@H]1CC=C[C@@H]2CCN(C3CCCCC3)C(=O)[C@@H]21	.	.	.	2.9%	8.0%	.
COCCCNC(=O)c1sc2ncccc2c1-n1cccc1	.	.	.	-27.6%	-27.3%	.
Cc1nc2c(C(F)(F)F)cccc2c2c1CCS2	-7.5%	-12.1	-9.3%	-4.3%	4.2%	0.4%
Cc1cccc(C)c1Nc1c(-c2ccccn2)nc2c(C)cccn12	.	.	.	25.9µM*	16.4µM*	.
CC1CSC(N(C(=O)c2ccc(S(C)(=O)=O)cc2)c2ccc(Cl)cc2)=N1 (configuration not stated)	0.1%	17.7	?	?	?	?
COc1ccc(OC)c(CN2C(=O)CN(S(C)(=O)=O)CC2(C)C(=O)NC(C)C)c1 (configuration not stated)	.	28.4	8.7%	2.8%	-2.5%	-17.4%
Nc1ccc(C(=O)O)cc1S(=O)(=O)O	0.2%	12.2	7.8%	5.8µM*	?	12.9%
N[C@@H](CSCCCO)C(=O)O	.	.	.	-5.9%	-14.6%	.
Cc1ccc(-c2nc(S(=O)(=O)c3ccc(C)cc3)c(N(C)C)o2)cc1	0.4%	-11.3	12.0%	23.1µM*	?	14.7%
Cc1nc2c(c(C)c1CCC(=O)Nc1cccc(C(F)(F)F)c1)c(=O)n(C)c(=O)n2C	.	.	.	16.4µM*	?	.
COc1ccc(N(CC(=O)Nc2cc(Cl)ccc2OC)S(=O)(=O)c2c(C)noc2C)cc1	-9.4%	0.0	?	4.11µM*	3.26µM*	11.6µM*
CS(=O)(=O)Nc1cccc(-c2cncnc2NCc2ccccc2)c1	.	.	.	10.0%	-3.0%	.
